# Results: PubChem BioAssay (NCI)
# The panel holds about 83,000 compounds, 20% with a hit somewhere; the sample as a whole holds those more often.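 Treatment: one concentration, 48 hours, 96-well format. Scoring: percent growth, with anything below 10 considered active.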 Unmarked numbers belong to inactive results. Calls of active or inactive are those of the source.
# Tests used:
# Assay in all cases: NCI-60 one-dose screen, 48 h (100 = growth as untreated, 0 = no growth, -100 = all killed)
# Details in all cases: 10 µM
# SK-MEL-2 melanoma = tested on: SK-MEL-2 melanoma
# EKVX NSCLC = tested on: EKVX NSCLC
# SN12C renal = tested on: SN12C renal
# UO-31 renal = tested on: UO-31 renal
# TK-10 renal = tested on: TK-10 renal
# ACHN renal = tested on: ACHN renal
# CAKI-1 renal = tested on: CAKI-1 renal
# A498 renal = tested on: A498 renal
# CCRF-CEM leukemia = tested on: CCRF-CEM leukemia
# MOLT-4 leukemia = tested on: MOLT-4 leukemia
SMILES,growth (SK-MEL-2 melanoma),growth (EKVX NSCLC),growth (SN12C renal),growth (UO-31 renal),growth (TK-10 renal),growth (ACHN renal),growth (CAKI-1 renal),growth (A498 renal),growth (CCRF-CEM leukemia),growth (MOLT-4 leukemia)
CC(=O)C1CCC2C3CC=C4CC(SC(=N)N)CCC4(C)C3CCC12C (stereo not given),32.3%,55.2%,47.1%,63%,66.8%,54.4%,62.7%,78.3%,6.89% (active),-5.72% (active)
NS(=O)(=O)Oc1ccc(NC(=O)C2CCCCCC2)cc1,106%,85.1%,99.1%,82.1%,105%,97.3%,87.4%,122%,89.4%,104%
COc1cc(/C=C2\CCCC3=C2N=C2SC(C)=CN2C3c2cc(OC)c(OC)c(OC)c2)cc(OC)c1OC (stereo not given),-19.6% (active),19.6%,-23.6% (active),-37.2% (active),2.25% (active),-78.6% (active),11.1%,-30.9% (active),1.41% (active),1.02% (active)
CC(=O)Nc1ccc(CC[C@H]2CCC/C=C/[C@@H]3C[C@H](O)C[C@H]3[C@H](O)/C=C/C(=O)O2)cc1,-28.6% (active),8.89% (active),5.85% (active),6.87% (active),-45.5% (active),4.68% (active),16%,-32.9% (active),-4.29% (active),-6.82% (active)
NC1=CC(=O)C(=O)c2cccnc21,77.9%,98.3%,70%,47.8%,113%,60.1%,83.1%,92.6%,82.9%,106%
CCOc1ccccc1/C=N\N=C\c1ccccc1O,100%,91.5%,93.5%,52%,121%,100%,92.9%,91.2%,71.6%,72.5%
CNS(=O)(=O)Oc1ccc(-c2sc3cc(OS(=O)(=O)NC)ccc3c2C(=O)c2ccc(OCCN3CCCCC3)cc2)cc1,83.7%,79.6%,79.5%,50.9%,99.5%,96.8%,59.3%,76.2%,46.5%,23.2%
CC(C)(C)OC(=O)CC(S(=O)(=O)c1ccccc1)S(=O)(=O)c1ccccc1,114%,112%,96.1%,61.4%,21.4%,17.8%,90.6%,102%,46.9%,82.7%
COc1ccc2c(c1)C(=O)/C(=C/c1cccc(OCC(=O)c3ccc([N+](=O)[O-])cc3)c1)CO2,-47.3% (active),75.6%,65.6%,-68% (active),3.16% (active),51.8%,16.3%,79.5%,-11.8% (active),-38% (active)
O=C1CSC(=S)N1/N=C/c1ccc(Cl)s1,98.6%,101%,95.8%,79.3%,118%,98.4%,100%,103%,98.6%,102%
CCOC(=O)CN(c1sc(C)c(C)c1C(=O)OCC)S(=O)(=O)c1ccc(C)cc1,127%,101%,87%,80.7%,121%,98.1%,72.8%,106%,94.4%,97%
Cc1cc(C)nc(NS(=O)(=O)c2ccc(Nc3nc4nc(NCc5ccccc5)nc(-c5ccc(O)cc5)c4c(=O)[nH]3)cc2)n1,4.65% (active),26.7%,33.1%,10.9%,10.3%,15.6%,33.1%,42.5%,19.6%,-1.75% (active)
COC(=O)C1OC1c1cc([N+](=O)[O-])ccc1OC (stereo not given),111%,102%,107%,74.4%,107%,108%,83.2%,127%,96%,83.6%
O=S(=O)(Oc1ccc(-c2ccc3sccc3c2)cc1)c1ccc(F)cc1,114%,91.5%,96.5%,92.2%,93.7%,107%,82.7%,95.3%,86.1%,89.4%
O=C(COc1cccc(/C=C2\CSc3ccccc3C2=O)c1)c1ccc(Cl)cc1,-71.6% (active),68.1%,-6.61% (active),-79% (active),-4.52% (active),-65.6% (active),-65.2% (active),54%,-51.6% (active),-67.3% (active)
NS(=O)(=O)Oc1ccc2c(ccn2C(=O)C23CC4CC(CC(C4)C2)C3)c1,116%,109%,97.8%,80.4%,106%,101%,94.4%,98.1%,99%,101%
Cc1ccc(S(=O)(=O)N/N=C2\CCCc3ccccc32)cc1,103%,93.6%,112%,88.1%,119%,94.9%,89.8%,91.8%,91.8%,101%
O=C(Nc1ccc(NS(=O)(=O)c2ccc(F)cc2)cc1)C12CC3CC(CC(C3)C1)C2,107%,74.4%,92.6%,75.1%,96.7%,102%,86%,90.8%,84.2%,77.7%
COc1cc2c(cc1OC)C(C(CCCCCC(CCC(C)C)C1NCCc3cc(OC)c(OC)cc31)CCC(C)C)NCC2 (stereo not given),-91.9% (active),-74.4% (active),-85.5% (active),-96.3% (active),-97.2% (active),-100% (active),-84.7% (active),-59.6% (active),-74.3% (active),2.91% (active)
O=[N+]([O-])c1ccc2ncccc2c1Cl,77.4%,119%,45.6%,30.2%,66.7%,56.2%,32%,100%,12.3%,30%
Cc1ccc2nc(Cl)c(-c3nc4ccccc4o3)cc2c1,94.2%,88.1%,104%,62.9%,115%,76%,105%,75.6%,98.1%,81.4%
OCC1OC(n2ccc3c(NO)ncnc32)C(O)C1O (stereo not given),-78.6% (active),-15.3% (active),-27.2% (active),-25% (active),-15.1% (active),-15.3% (active),1.77% (active),-51.1% (active),-8.6% (active),-32.9% (active)
COc1cc2c(cc1NC(=O)C(Cl)Cl)-c1ccc(NC(=O)C(Cl)Cl)cc1C2,-14.7% (active),-9.2% (active),58.6%,-9.34% (active),-12.3% (active),-43.4% (active),-35.4% (active),10.1%,81.9%,94.8%
c1ccc(CCCCc2ccc3ccccc3n2)cc1,94.3%,98.1%,105%,91.4%,90.2%,103%,99.4%,94.5%,99.8%,97.3%
CCOC(=O)C1C(C(=O)OCC)C2C(=O)C3C(C(=O)OCC)C(C(=O)OCC)C3C(=O)C12 (stereo not given),115%,96.3%,94.2%,94.8%,112%,98.8%,101%,102%,102%,106%
CC(=O)Nc1ccc(S(=O)(=O)c2ccnc3cc(Cl)ccc23)cc1,79.2%,86.7%,81%,106%,82.3%,69.3%,75.3%,95.9%,52.9%,68.8%
